Experimental findings from PubChem BioAssay are described below.

The structures appear in SMILES notation.

The test in a line: probe aLAP1 signal on lysate-treated microarray – cell lysate, small-molecule microarray, COS7 lysate, primary screen (AID 1124).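 Further: lysate comes from COS7 cells expressing LAP1 and is applied at 0.3 µg/mL; score merges spot fluorescence near 667 nm with signal-to-noise over triplicate slides.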 The settings on record: probe aLAP1, fluorescence, higher = more signal.
In the case of `NC(=O)NCC#Cc1ccc2c(c1)[C@]1(C(=O)N2)[C@H](C(=O)N2CCCCCCC2)[C@H]2C(=O)O[C@H](c3ccccc3)[C@H](c3ccccc3)N2[C@@H]1c1ccc(O)cc1`, the composite z-score is 0.624.

`COCCOC(=O)N1C(=O)[C@@]2(c3cc(C#CC4=CCCCC4)ccc31)[C@H](C(=O)N1CCN(c3ncccn3)CC1)[C@H]1C(=O)O[C@H](c3ccccc3)[C@H](c3ccccc3)N1[C@@H]2c1ccccc1OCCO` showed a composite z-score of 0.35.

Turning to `COCCOC(=O)N1C(=O)[C@@]2(c3cc(C#CC4(O)CCCCCC4)ccc31)[C@H](c1ccccc1OCCO)N1[C@H](c3ccccc3)[C@H](c3ccccc3)OC(=O)[C@H]1[C@@H]2C(=O)N1CCCCCCC1`, the composite z-score worked out at 0.364.

As for `CCCCC=C[C@@H](NC(=O)c1ccc(C(F)(F)F)cc1)c1ccccc1`, the composite z-score is -0.0554.

With `C=CCC(OC(C)=O)[C@@H]1[C@@H](N(Cc2ccc(-c3ccccc3)cc2)C(=O)c2ccc(C)cc2)c2cc(OCCCO)ccc2N1C(=O)c1ccc2ccccc2c1` (some centres undefined), the composite z-score was -0.031.

`CCCCC(=C=CC[C@@H](O)c1cccc(OCCO)c1)CCO`: the composite z-score came out at 0.0297.

On to `CCOC(=O)C[C@H]1[C@H](OC(=O)Cc2ccc3c(c2)OCO3)[C@@H](NC(=O)c2ccccc2)c2cc(OCCCO)ccc2N1C(=O)Cc1ccc(OC)cc1`, for which the composite z-score was -0.0337.

For the compound `CCCCN1CC=CC23O[C@@H]4C=CCOC(=O)[C@@H]4[C@H]2C(=O)N(C(CO)C(C)C)[C@@H]3C1=O` (some centres undefined), the composite z-score was -0.304.

Regarding `COC(=O)[C@@]1(Cc2ccc(OC)cc2)[C@@H]2[C@@H](CC(=O)[C@H]2CC(=O)C(=O)N2CCCC2)CN1C(=O)c1ccccc1`, the composite z-score stood at 0.921.
